Data as given in PubChem BioAssay (EPA / NIEHS).
Where “and” joins values, the source holds several entries; their conditions need not be identical. Identical values can stand only once. Inconclusive results are not listed. More than one record can exist for a structure, and the calls need not agree. Calls of active or inactive are those of the source. Rule for the calls, unless noted: active = hit-call score of the fitted dose curve at least 0.9, where 1 is the maximum; inconclusive = response in the unintended direction; inactive = score below 0.9. *1 amine or outer side, *2 acyl side, *3 side chain or, on linkers, in order; H or OH if unused. Where a SMILES comes first, the peptide text is derived from it. Bridges are numbered along the chain shown (N, C = ends). [ ]: non-standard residue; d: D form. The star is where a group is joined. X3 = NC1=N[C@@H]([C@H](N[*:1])C(=O)[*:2])C[C@H](O)N1; ΔAla(Z-3-ureido) = NC(=O)N/C=C(\N)C(=O)O; β3hOrn = NCCC[C@H](N)CC(=O)*; Dap = NC[C@H](N)C(=O)O

Columns and labels:
[1] = TOX21_p53_BLA_p2_viability: Viability Assessment in the Tox21 HCT-116 p53 Agonism Beta-lactamase Assay, Phase 2 (AID 2283591);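 note: compound exposure lasted 16 h at 37 °C; actives lower the ATP signal meaning cytotoxicity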
Procedure, shortened: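 HCT116 p53-bla cells, 4000/well, dosed after 5 h plating (217-fold dilution of DMSO stocks) and incubated 16 h at 37C. Viability taken as cellular ATP by CellTiter-Glo luminescence after 30 min RT; signal loss marks cytotoxicity.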

[2] = target: Cellular tumor antigen p53 (Homo sapiens) (UniProt P04637); assay: TOX21_p53_BLA_p2_ratio: Tox21 HCT-116 p53 Agonism Beta-lactamase Assay, Ratio, Phase 2 (AID 2283592)
Procedure, shortened: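 Read-out is the blue/green (460/530 nm, 405 nm excitation) ratio after 2 h CCF4-AM loading, fitted as gain versus DMSO. Compounds, pinned at 217-fold dilution from DMSO stocks, stayed 16 h on HCT-116 beta-lactamase reporter cells seeded 5 h earlier.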

[3] = TOX21_p53_BLA_p4_viability: Viability Assessment in the Tox21 HCT-116 p53 Agonism Beta-lactamase Assay, Phase 4 (AID 2283597);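 note: hits lower the luminescence signal meaning cytotoxicity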
Procedure, shortened: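 Cytotoxicity as reduced cellular ATP (CellTiter-Glo luminescence, 30 min room temperature), measured in the same wells following the CCF4 FRET p53 reading. Human HCT-116 cells received compounds in DMSO (217-fold dilution) for 16 h.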

[4] = TOX21_p53_BLA_p5_viability: Viability Assessment in the Tox21 HCT-116 p53 Agonism Beta-lactamase Assay, Phase 5 (AID 2283600)
Procedure, shortened: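 Viability came from CellTiter-Glo ATP luminescence, read after 30 min at room temperature. Before this, HCT-116 p53-bla cells (4000/well) had 16 hours of compound exposure at 37C, with DMSO stocks diluted 217-fold on transfer.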

[5] = target: Cellular tumor antigen p53 (Homo sapiens) (UniProt P04637); assay: TOX21_p53_BLA_p4_ratio: Tox21 HCT-116 p53 Agonism Beta-lactamase Assay, Ratio, Phase 4 (AID 2283601)
Procedure, shortened: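 HCT-116 p53 beta-lactamase reporter cells (4000/well) preincubated 5 h, then compound (217-fold dilution of DMSO stock) for 16 h at 37C. CCF4-AM substrate added 2 h at room temperature; 460/530 nm emission ratio fitted upward versus DMSO.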

[6] = target: Cellular tumor antigen p53 (Homo sapiens) (UniProt P04637); assay: TOX21_p53_BLA_p5_ratio: Tox21 HCT-116 p53 Agonism Beta-lactamase Assay, Ratio, Phase 5 (AID 2283599)
Procedure, shortened: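 HCT-116 p53-bla cells (4000/well) plated 5 h, dosed with compound (217-fold DMSO dilution) for 16 h at 37 C; CCF4-AM substrate 2 h at room temperature. Activity is the 460/530 nm emission ratio (405 nm excitation), fitted in gain-of-signal direction versus DMSO.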

[7] = target: Thyroid hormone receptor alpha (Rattus norvegicus) + Thyroid hormone receptor beta (Rattus norvegicus) (UniProt P18113+P63059); assay: TOX21_TR_LUC_GH3_Antagonist_Followup: Tox21 GH3 Thyroid Hormone Receptor Antagonism Luciferase Follow-Up Assay (AID 2283942)
Procedure, shortened: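 Luminescence read-out (ONE-Glo, 30 min at room temperature) in GH3 reporter cells challenged with 1.0 nM T3 final. Compounds ran at 92 uM to 5nM over 15 concentrations for 24 h; DMSO served as negative control and baseline.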

THRB (gene 7068) = THRB (gene 7068) (UniProt P10828); assay: TOX21_TRB_BLA_Antagonist_Followup_ratio: Tox21 Thyroid Hormone Receptor beta Antagonism Beta-lactamase (BLA) Follow-Up Assay, Ratio (AID 2283958)
Procedure, shortened: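 Beta-lactamase reporter ratio (460/530 nm, CCF4-AM substrate, 2 h room temperature) was read in TRb-bla HEK293T cells after 18 h compound treatment (11 concentrations, triplicate) at 37C in 2% charcoal-stripped FBS medium. Loss of signal fitted against DMSO.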

[8] = target: Retinoic acid receptor RXR-alpha (Homo sapiens) (UniProt P19793); assay: TOX21_TR_RXR_BLA_Antagonist_Followup_ratio: Tox21 Thyroid Hormone Receptor beta Retinoid X Receptor alpha (RXRa) Antagonism Beta-lactamase (BLA) Follow-Up Assay, Ratio (AID 2283972)
Procedure, shortened: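 After 5 h attachment at 37C, HEK293T RXRa-bla cells (2,500/well, 2% charcoal-stripped FBS, no phenol red) received compounds at 11 concentrations in triplicate for 16 h. Beta-lactamase read as 460:530 nm ratio after 2 h RT substrate loading.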

[9] = TOX21_TR_RXR_BLA_Antagonist_Followup_viability: Viability Assessment in the Tox21 Thyroid Hormone Receptor beta Retinoid X Receptor alpha (RXRa) Antagonism Beta-lactamase (BLA) Follow-Up Assay (AID 2283979)
Procedure, shortened: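 RXRa-bla HEK293T cells (2,500/well, phenol red-free DMEM, 2% charcoal-stripped FBS) were attached 5 h, then exposed to compounds at 11 concentrations in triplicate for 16 h at 37C. Viability measured by CellTiter-Glo ATP luminescence, bidirectional fitting versus DMSO.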

[10] = CCTE_Harrill_HTTr_Viability_MCF7: CCTE's 6-hour Cell Viability Assessment for the High-Throughput Transcriptomics (HTTr) Platform, in MCF-7 cells cultured in DMEM + 10% fetal bovine serum, Harrill Lab (AID 2284010; active = hit-call score of the fitted dose curve at least 0.9, where 1 is the maximum; inactive = score below 0.9)
Procedure, shortened: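 Propidium iodide exclusion, imaged by high-content analysis, gauged viability after a six-hour exposure across eight concentrations. Cells were MCF-7 grown in DMEM with 10% fetal bovine serum; fits run in both directions against DMSO.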

[11] = CCTE_Harrill_HTTr_Apoptosis_MCF7: CCTE's 6-hour Apoptosis Assessment for the High-Throughput Transcriptomics (HTTr) Platform, in MCF-7 cells cultured in DMEM + 10% fetal bovine serum, Harrill Lab (AID 2284011; active = hit-call score of the fitted dose curve at least 0.9, where 1 is the maximum; inactive = score below 0.9)
Procedure, shortened: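 High-content imaging of CellEvent Caspase 3/7 Green signal follows a six-hour exposure, with eight concentrations per chemical. MCF-7 cells grown in DMEM plus 10% fetal bovine serum; activity fitted in both directions against DMSO.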

[12] = TOX21_p53_BLA_p3_viability: Viability Assessment in the Tox21 HCT-116 p53 Agonism Beta-lactamase Assay, Phase 3 (AID 2283593);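 note: cells exposed to compound for 16 h before reading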
Procedure, shortened: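 HCT116 cells, 4000/well, dosed 5 h after plating by pin transfer (217-fold dilution from DMSO stock) and incubated 16 h at 37C, 5% CO2. Viability read as ATP luminescence with CellTiter-Glo after 30 min at room temperature.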

[13] = target: Cellular tumor antigen p53 (Homo sapiens) (UniProt P04637); assay: TOX21_p53_BLA_p3_ratio: Tox21 HCT-116 p53 Agonism Beta-lactamase Assay, Ratio, Phase 3 (AID 2283596)
Procedure, shortened: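 Cells were seeded at 4000/well, rested 5 h at 37C, then dosed with DMSO compound solutions (217-fold dilution) for 16 h. CCF4-AM substrate was loaded for 2 h at room temperature, and the 460/530 nm emission ratio was fitted for gain of signal versus DMSO.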

Measured: AC50

Sequence of Cellular tumor antigen p53 (Homo sapiens) (P04637 whole entry, looked up): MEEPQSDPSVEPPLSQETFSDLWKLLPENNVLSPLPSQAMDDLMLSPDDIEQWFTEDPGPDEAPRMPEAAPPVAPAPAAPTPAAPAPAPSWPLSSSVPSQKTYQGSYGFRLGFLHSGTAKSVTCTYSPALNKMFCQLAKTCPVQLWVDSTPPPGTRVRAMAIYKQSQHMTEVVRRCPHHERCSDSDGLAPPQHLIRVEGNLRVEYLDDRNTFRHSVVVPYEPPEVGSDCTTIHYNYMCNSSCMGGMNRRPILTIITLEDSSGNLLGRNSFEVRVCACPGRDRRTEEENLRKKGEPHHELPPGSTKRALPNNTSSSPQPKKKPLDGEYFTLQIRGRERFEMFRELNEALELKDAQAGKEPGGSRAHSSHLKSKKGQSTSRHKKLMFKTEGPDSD
Sequence of Retinoic acid receptor RXR-alpha (Homo sapiens) (P19793 whole entry, looked up): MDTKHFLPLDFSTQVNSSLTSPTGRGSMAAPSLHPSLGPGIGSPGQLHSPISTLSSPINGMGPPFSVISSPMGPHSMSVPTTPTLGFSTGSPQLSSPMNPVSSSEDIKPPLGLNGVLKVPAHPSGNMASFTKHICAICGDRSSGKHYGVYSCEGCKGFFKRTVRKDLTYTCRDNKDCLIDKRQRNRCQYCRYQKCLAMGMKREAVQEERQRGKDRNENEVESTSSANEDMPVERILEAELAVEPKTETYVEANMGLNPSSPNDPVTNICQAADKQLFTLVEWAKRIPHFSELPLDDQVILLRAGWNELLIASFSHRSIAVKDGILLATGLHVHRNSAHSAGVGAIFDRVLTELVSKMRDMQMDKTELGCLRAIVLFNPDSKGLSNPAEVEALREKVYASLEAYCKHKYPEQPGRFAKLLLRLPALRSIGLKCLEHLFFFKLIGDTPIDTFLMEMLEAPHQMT
Sequence of THRB (gene 7068) (P10828 whole entry, looked up): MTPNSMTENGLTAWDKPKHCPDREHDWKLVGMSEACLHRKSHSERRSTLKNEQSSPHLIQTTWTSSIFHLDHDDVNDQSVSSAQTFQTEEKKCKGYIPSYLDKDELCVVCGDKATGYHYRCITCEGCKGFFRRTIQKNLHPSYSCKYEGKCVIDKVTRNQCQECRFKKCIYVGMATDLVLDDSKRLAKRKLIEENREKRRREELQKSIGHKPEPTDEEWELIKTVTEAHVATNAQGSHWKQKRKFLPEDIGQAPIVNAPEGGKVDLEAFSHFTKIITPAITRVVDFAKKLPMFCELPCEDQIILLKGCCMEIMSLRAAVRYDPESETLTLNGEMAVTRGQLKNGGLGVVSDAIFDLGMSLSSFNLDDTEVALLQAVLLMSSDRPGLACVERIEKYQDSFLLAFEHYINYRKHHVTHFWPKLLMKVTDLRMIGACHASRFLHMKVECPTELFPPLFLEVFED

CCNc1cc(O)ccc1C
inactive: [1] | [2] | [3] | [4] | [5]

CC1(C)[C@@H]2CC[C@]3(C2)[C@@H]1C(=O)CCC3(C)C
inactive: [1] | [2] | [3] | [4] | [5]

N[C@H](C(=O)O)c1ccc(O)cc1
inactive: [1] | [2] | [6] | [4] | [5]

COc1ccc(/C=C/C(=O)Nc2ccccc2C(=O)O)cc1OC
active: [7] 2.7 µM
inactive: [1] | [2] | [3] | [4] | THRB (gene 7068) | [8] | [9]

CN1c2cc(O)c(N=NC(N)=O)cc2CC1S(=O)(=O)O (stereo not drawn)
inactive: [1] | [2] | [6]

CCOC(=O)[C@H](CCc1ccccc1)N[C@@H](C)C(=O)N(CC(=O)O)C1Cc2ccccc2C1
inactive: [1] | [2] | [4] | [5]
active: [3] 7.13 µM

Nc1ccn(C[C@@H](CO)OCP(=O)(O)O)c(=O)n1
inactive: [1] | [2] | [6] | [4]

C=CC1=C(C(=O)O)N2C(=O)[C@@H](NC(=O)C(=NOCC(=O)O)c3csc(N)n3)[C@H]2SC1
inactive: [1] | [2] | [6] | [5]

O=c1[nH]c(=O)c2ccccc2o1
inactive: [1] | [2] | [6]

CCOc1cc(OCC)c(C(=O)CCC(=O)O)cc1OCC
inactive: [1] | [2] | [3] | [4] | [5]

Cc1cn[nH]c1
inactive: [1] | [2] | [6] | [4]

CC(O)c1ccccc1 (stereo not drawn)
inactive: [1] | [2] | [3] | [4] | [5]

CC(=O)SC[C@@H](C)C(=O)N1CCC[C@H]1C(=O)N[C@@H](Cc1ccccc1)C(=O)O
inactive: [1] | [2] | [6] | [4]

CCNc1nc(NC(C)CC)nc(OC)n1 (stereo not drawn)
inactive: [1] | [2] | [6] | [5]
active: [4] 0.12 nM

CCOC(=N)CC(=O)OCC
inactive: [1] | [2] | [3] | [10] | [11]

NS(=O)(=O)c1cc2c(cc1Cl)NC(CC1CCCC1)NS2(=O)=O (stereo not drawn)
inactive: [1] | [2] | [6] | [4]

CN(C)CCc1c[nH]c2ccc(C[C@H]3COC(=O)N3)cc12
inactive: [1] | [2] | [6] | [4] | [5]

C=CCCCCCCCCCCCCCCCC
inactive: [1] | [2] | [3] | [5]

O=c1[nH]cnc2nc[nH]c12
inactive: [1] | [2] | [6] | [5]

CC1(C)S[C@@H]2[C@H](N=CN3CCCCCC3)C(=O)N2[C@H]1C(=O)O
inactive: [1] | [2] | [3] | [4] | [5]

CC(=O)[C@H]1CC[C@H]2[C@@H]3C[C@H](C)C4=CC(=O)CC[C@]4(C)[C@H]3[C@@H](O)C[C@]12C
inactive: [1] | [2] | [6]

NCCC[C@H](N)CC(=O)N[C@H]1CNC(=O)[C@H]([C@H]2C[C@H](O)NC(N)=N2)NC(=O)/C(=C/NC(N)=O)NC(=O)[C@H](CO)NC(=O)[C@H](CO)NC1=O (β3hOrn-[Dap]SS[ΔAla(Z-3-ureido)][X3]; lactam 1-C)
inactive: [1] | [2] | [3] | [5]

COc1ccc(N=[N+]([O-])c2ccc(OC)cc2)cc1
inactive: [1] | [2] | [6]

N#CCc1ccccc1[N+](=O)[O-]
inactive: [1] | [2] | [6] | [4] | [5]

CCC(C)C(C(=O)OCC[N+](C)(CC)CC)c1ccccc1 (stereo not drawn)
inactive: [1] | [12] | [13] | [3]

CCC(C)(C)OC(=O)N[C@@H](Cc1c[nH]c2ccccc12)C(=O)N[C@@H](CCSC)C(=O)N[C@@H](CC(=O)O)C(=O)N[C@@H](Cc1ccccc1)C(N)=O
inactive: [1] | [2] | [4] | [5]

CNC(=O)C[C@@H](N)C(=O)N[C@@H](C(=O)N[C@@H]1C(=O)N2[C@@H]1SC(C)(C)[C@@H]2C(=O)O)c1ccc(O)cc1
inactive: [1] | [2] | [4] | [5]

CC(=O)OC[C@H]1O[C@@H](O[C@H]2[C@H](O)[C@@H](OC(=O)c3ccccc3C(=O)O)[C@H](O)O[C@@H]2COC(C)=O)[C@H](O)[C@@H](OC(=O)c2ccccc2C(=O)O)[C@@H]1O
inactive: [1] | [12] | [13] | [3]

Cc1cccc(C)c1NC(=O)c1cc(S(N)(=O)=O)c(Cl)cc1O
inactive: [1] | [12]

NC(=O)CCCCC(N)=O
inactive: [1] | [12] | [13] | [3] | [6] | [4]

CON=C1C[C@]2(C[C@@H]3C[C@@H](C/C=C(\C)C[C@@H](C)/C=C/C=C4\CO[C@@H]5[C@H](O)C(C)=C[C@@H](C(=O)O3)[C@]45O)O2)O[C@H](/C(C)=C/C(C)C)[C@H]1C
inactive: [6] | [5]
active: [1] 8.61 µM and 8.38 µM | [12] 17.2 µM and 13.8 µM | [13] 35.2 µM and 21.3 µM | [3] 9.09 µM and 8.73 µM | [6] 22 µM | [4] 17.3 µM and 10.7 µM | [5] 18.8 µM

O=C(O)CN(CC(=O)O)CC1=CC2C(=CC1=O)Oc1cc(O)c(CN(CC(=O)O)CC(=O)O)cc1C21OC(=O)c2ccccc21 (stereo not drawn)
inactive: [1] | [12]

CCNC(=O)/C=C/c1cccc(Br)c1
inactive: [1] | [12] | [13] | [3] | [6] | [4]
